Screens: PubChem BioAssay, Broad Institute
STK33 inh = STK33 kinase inhibitors, primary screen, biochemical, luminescence, ADP-Glo, MBP substrate; Serine/threonine-protein kinase 33 (Homo sapiens), Q9BYT3; inhibition, % at 12.5 µM; 0.44% of 27,000 active; in the data active = inhibition above about 20%
ID4 SMM = binders of human ID4 protein, primary screen, biochemical, small molecule microarray, single point | DNA-binding protein inhibitor ID-4 (Homo sapiens), P47928 | Flag-ID4 binding, fluorescence F/B | calls only | 1.2% of 31,000 active | AID 624137, 2012; call rule not given here;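 note: a binder raises fluorescence above local background on the spot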
Target sequence (P47928 whole entry, looked up): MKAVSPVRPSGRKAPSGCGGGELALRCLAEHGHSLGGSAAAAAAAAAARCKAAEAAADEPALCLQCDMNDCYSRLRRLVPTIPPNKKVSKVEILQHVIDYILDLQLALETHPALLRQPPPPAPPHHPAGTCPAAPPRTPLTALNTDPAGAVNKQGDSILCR
* = called active by the depositor; i = inactive; / = not tested or not shown; + = active, no number. Shown is part of a subset that was picked to be rich in hits.

SMILES	STK33 inh	ID4 SMM
CCCCC/C=C\C/C=C\C/C=C\CCCCCCC(=O)O	/	+
Cc1coc(C)c1C(=O)CC1(O)C(=O)N(CCCC#N)c2ccccc21 (stereo not given)	5	i
CNC[C@@H]1Oc2c(NC(=O)c3ccc(-c4nccs4)cc3)cccc2C(=O)N([C@H](C)CO)C[C@H]1C	/	+
CN1C(=O)N(C)C(=O)C(CCc2ccncc2)(C2(C#N)CCCCC2)C1=O	/	i
COc1ccc(S(=O)(=O)Nc2ccc3c(c2)C(=O)N([C@H](C)CO)C[C@H](C)[C@H](CN(C)Cc2ccc4c(c2)OCO4)OCCCC[C@@H](C)O3)cc1	3	/
NCCNc1ccc([N+](=O)[O-])c(Sc2nc3ccccc3[nH]2)c1	-2	i
C[C@@H]1CN([C@@H](C)CO)S(=O)(=O)c2ccc(C3=CCCC3)cc2O[C@@H]1CN(C)Cc1cccc(C(=O)O)c1	/	+
CCC(=O)N(C)C[C@@H]1Oc2cc(C#CC(C)C)ccc2S(=O)(=O)N([C@H](C)CO)C[C@@H]1C	/	i
COc1ccc(NC(=O)NCCc2ccccc2OC)c(OC)c1	2	i
CC(=O)Nc1ccc(NC(=O)COc2ccccc2C(=O)Nc2cccc(C)c2C)cc1	-4	+
CS(=O)(=O)Nc1ccc(C(=O)NCc2cccnc2)cc1	0	i
C=CCNC(=O)[C@@H]1[C@H]2C(=O)O[C@H](c3ccccc3)[C@H](c3ccccc3)N2[C@H](c2ccc(OCCO)cc2)[C@@]12C(=O)Nc1ccc(C#Cc3ccc(OC)cc3)cc12	15	i
COC(=O)c1cn(CC(N)=O)c2ccccc12	0	i
C[C@H](CO)N1C[C@H](C)[C@H](CN(C)Cc2ccc(-c3ccccc3)cc2)Oc2ccc(NC(=O)CCCN(C)C)cc2CC1=O	0	/
Cn1cc(C2=C(c3cn(CCCSC(=N)N)c4ccccc34)C(=O)NC2=O)c2ccccc21	106*	/
COCC1CC(c2ccccc2)OC(c2ccc(NC(=O)CCCCCCC(=O)O)cc2)O1 (stereo not given)	/	+
O=C(Cn1c(COc2ccccc2)nc2ccccc21)N1CCOCC1	1	i
O=C(NC(=S)Nc1ccccc1-c1nc2ccccc2s1)c1ccco1	10	i
Cc1noc(C)c1NC(=O)N(C)C[C@H]1OCCCC[C@@H](C)Oc2ccc(NC(=O)Nc3cccc4ccccc34)cc2C(=O)N([C@H](C)CO)C[C@@H]1C	-2	/
O=C(/C=C/c1ccccc1)c1ccc(O)cc1	27*	/
O=C1O[C@H](c2ccccc2)[C@H](c2ccccc2)N2[C@H]1[C@@H](C(=O)N1CCCCCCC1)[C@]1(C(=O)Nc3ccc(C#CCCO)cc31)[C@H]2c1ccccc1OCCO	22*	i
CN(C)C(=O)C[C@H]1CC[C@H](NC(=O)c2ccc(F)cc2)[C@H](CO)O1	/	i
COC(=O)N(C)C[C@@H]1OCc2ccccc2-c2ccccc2C(=O)N([C@@H](C)CO)C[C@H]1C	/	i
NCCNc1ccc([N+](=O)[O-])c(NCCO)c1	-3	+
C[C@@H]1CN([C@H](C)CO)C(=O)c2cc(NC(=O)Nc3cccc4ccccc34)ccc2O[C@H]1CN(C)C(=O)NC1CCCCC1	/	i
SMILES	STK33 inh	ID4 SMM
C[C@@H]1O[C@@H](O[C@@H]2[C@@H](O)[C@H](O[C@@H]3[C@@H](O)[C@@H](O)[C@H](O[C@H]4[C@H](OC(=O)[C@]56CCC(C)(C)C[C@H]5C5=CCC7[C@@]8(C)C[C@H](O)[C@H](O[C@@H]9O[C@H](C(=O)O)[C@@H](O)[C@H](O)[C@H]9O)[C@@](C)(CO)C8[C@H](O)C[C@@]7(C)[C@]5(C)C[C@H]6O)OC[C@H](O)[C@@H]4O)O[C@H]3C)OC[C@H]2O)[C@H](O)[C@H](O)[C@H]1O (stereo not given in full)	23*	i
c1ccc(CC(Cc2nc3ccccc3[nH]2)c2nc3ccccc3[nH]2)cc1 (stereo not given)	-1	i
COC(=O)c1ccccc1NC(=O)CSC1=NC(c2ccccc2)CC(=O)N1 (stereo not given)	-1	i
O=C1O[C@@H](c2ccccc2)[C@@H](c2ccccc2)N2[C@@H](c3ccc(OCCO)cc3)[C@]3(C(=O)Nc4ccc(C#CC5=CCCCC5)cc43)[C@@H](C(=O)N3CCN(c4ncccn4)CC3)[C@H]12	8	i
CCCCn1c(SCC(N)=O)nc2c1c(=O)n(C)c(=O)n2C	3	i
COc1ccc(CN(C)C[C@@H]2Oc3c(NC(=O)NC(C)C)cccc3C(=O)N([C@H](C)CO)C[C@@H]2C)cc1	/	i
CN(C)c1ccc(C(=C2C=CC(=[N+](C)C)C=C2)c2ccc(N(C)C)cc2)cc1	76*	/
COc1ccc(NC(=O)C23CC4CC(C2)CC(C(=O)Nc2ccc(OC)cc2OC)(C4)C3)c(OC)c1	-2	i
CS(=O)(=O)N(CC(=O)Nc1ccc(C(F)(F)F)cc1)c1ccc(I)cc1	0	i
C[C@@H]1CN([C@@H](C)CO)C(=O)c2cc(NC(=O)CCCN(C)C)ccc2O[C@@H]1CN(C)C(=O)Nc1cccc2ccccc12	/	i
Cc1[nH]c(=O)[nH]c(=O)c1NS(=O)(=O)c1ccc2c(c1)CCCC2	1	i
Cc1cccc(NC(=O)c2ccccc2OCC(=O)Nc2cccc([N+](=O)[O-])c2)c1C	3	i
CCC(=O)N(C)C[C@@H]1Oc2cc(-c3cccc(OC)c3)ccc2S(=O)(=O)N([C@@H](C)CO)C[C@@H]1C	/	+
Cc1ccc(-c2nnc(N3CCN(C(=O)CSc4nc5ccccc5o4)CC3)c3ccccc23)cc1	1	i
CC(C)CC#Cc1cnc2c(c1)C(=O)N([C@H](C)CO)C[C@@H](C)[C@H](CN(C)Cc1ccccc1F)O2	/	i
O=C(O)CCCCCCC(=O)Nc1ccc(C2OC(CSc3ccncc3)CC(c3ccccc3)O2)cc1 (stereo not given)	/	+
C[C@@H]1CN([C@H](C)CO)C(=O)CCCn2nncc2CO[C@@H]1CN(C)Cc1ccc(Oc2ccccc2)cc1	-5	+
C[C@H](CO)N1C[C@H](C)[C@@H](CN(C)Cc2ccc(C(=O)O)cc2)Oc2ccc(NC(=O)CCCN(C)C)cc2C1=O	/	i
CO[C@@H](CN(C)C(=O)C1CCOCC1)[C@@H](C)CN(C(=O)Nc1ccc(C(F)(F)F)cc1)[C@H](C)CO	/	i
N#Cc1ccc(NC(=O)CCN2C(=O)c3ccccc3C2=O)cc1	-1	i
N#CCCCN1C(=O)C(O)(CC(=O)c2ccc(Br)s2)c2ccccc21 (stereo not given)	-2	+
C[C@@H]1CCCCO[C@H](CN(C)C(=O)CCC(F)(F)F)[C@H](C)CN([C@@H](C)CO)C(=O)c2cc(N(C)C)ccc2O1	/	i
COCC#Cc1cnc2c(c1)C(=O)N([C@@H](C)CO)C[C@H](C)[C@@H](CN(C)Cc1ccc(F)cc1)O2	/	i
COc1c(O)cc2oc(-c3ccc(O[C@@H]4O[C@H](CO)[C@@H](O)[C@H](O)[C@H]4O)cc3)cc(=O)c2c1O	51*	i
